Assay results from PubChem BioAssay.

These compounds were tested on Human papillomavirus type 1a protein E7 (residues 44-93) (assay: HPV1a E7 fragment binders on microarrays, primary screen, biochemical, small-molecule microarray, residues 44-93, 635 nm fluorescence (AID 1108;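 note: E7 fragment applied at 1 µg/mL in TBST for 1 h at 4 C; score combines spot fluorescence with its signal to noise ratio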)). Settings: small-molecule microarray binding, fluorescence 635 nm; higher = more signal.

| Compound | composite z-score |
| --- | --- |
| CCCNC(=O)[C@@H]1c2ccccc2C(=O)N(Cc2ccc(OC(F)(F)F)cc2)[C@H]1c1ccc(CO)cc1 | 0.957 |
| O=C1OCCC=C[C@H]2OC34C=CCN(Cn5nnc6ccccc65)C(=O)[C@H]3N(CCCO)C(=O)[C@@H]4C12 (stereo not given in full) | -0.69 |
| CCOC(=O)C[C@H]1[C@H](OC(=O)c2ccc(-c3ccccc3)cc2)[C@@H](NC(=O)CC(C)C)c2cc(OCCCO)ccc2N1C(=O)c1ccc2ccccc2n1 | 0.903 |
| COCCOC(=O)N1C(=O)[C@@]2(c3cc(C#CC4=CCCCC4)ccc31)[C@H](c1ccccc1OCCO)N1[C@H](c3ccccc3)[C@H](c3ccccc3)OC(=O)[C@H]1[C@@H]2C(=O)NC[C@H](O)c1ccccc1 | 1.4 |
| COCCCNC(=O)[C@@]1(Sc2ccc(C)cc2)CC(=O)N(C2Cc3ccccc3C2)[C@@H]1c1ccc(CO)cc1 | 0.52 |
| COc1cc2c(cc1O)C(c1ccc(CN3CCCC3)cc1)N(Cc1cc3c(cc1Br)OCO3)CC2 (stereo not given) | -1.28 |
| CC(C)(C)OC(=O)CC[C@@]1(C(=O)NCC(O)CO)N=C(c2ccc(OCCCO)cc2)O[C@@H]1c1ccccc1CN=[N+]=[N-] (stereo not given in full) | 1.11 |
| Cc1ccc(S[C@]2(C(=O)NCCN3CCOCC3)CC(=O)N(Cc3ccccc3Cl)[C@@H]2c2ccc(CO)cc2I)cc1 | 0.772 |
| CC1CC/C=C\[C@H]2OC34C=CCN(C(C)(C)C)C(=O)[C@H]3N(CCCCCO)C(=O)[C@@H]4C2C(=O)O1 (stereo not given in full) | -1.33 |
| COc1ccc(CCNC(=O)[C@@]2(c3ccc([N+](=O)[O-])cc3)CC(=O)N(C3CCCCC3)[C@@H]2c2ccc(CO)cc2)cc1 | 0.91 |
